HT1080 IDH1KD tx – kills HT-1080 cells with IDH1 knockdown; 360,000 tested, 2% active; Potency, µM (series often up to 46.1 µM), hits mostly cytotoxic; HT-1080 IDH1 knockdown viability, ATP luminescence, 48 h
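Using the IDH1-knockdown HT-1080 line run in the same batch and compound series as the NT line, viability after 48 h at 37 °C was determined by CellTiter-Glo luminescence and expressed as % activity.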
DT40 TDP1 no CPT – qHTS for Inhibitors of human tyrosyl-DNA phosphodiesterase 1 (TDP1): qHTS in cells in absence of CPT | DT40 Tdp1-/- hTDP1 cells, no CPT, ATP luminescence, 48 h | 420,000 tested, 15% active | Potency, µM (doses to about 46.2 µM), hits mostly inhibitors; further: nearly all actives have a fitted effect of over 55% in size
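Compound effects on proliferation are scored in DT40 Tdp1-/-;hTDP1 cells in the absence of CPT. ATP levels (CellTiter-Glo luminescence) are recorded after a ≥48 hr, 37 °C incubation.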
uPA generation – blocks generation of uPA at the cell surface | cell surface uPA generation assay, qHTS | Potency, µM (highest dose often 38.3 µM), actives largely listed as inhibitors | 330,000 tested, 0.31% active | AID 540303; active means well fitted inhibition curve with a large enough effect; inconclusive means small, poorly fitted or top-dose-only effect; inactive means no such curve, though single readings can be large or run the other way; tested in mouse RAW 264.7 cells; further: nearly all actives have a fitted effect of over 55% in size
IL-1B inflam inh – blocks inflammasome-driven IL-1 beta release. 360,000 tested, 4.7% active. activity change, % at 57.5 µM. AID 743279. THP-1 LPS/ATP IL-1B secretion, AlphaLISA, 16 h; active compounds read low; in the data active means activity change below about -50%; inconclusive means mostly about -30% to -49%
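Secreted IL-1B measured by AlphaLISA bead assay after 16 h compound exposure of THP-1 cells; compounds (final up to 57.5 uM) added 1 h before LPS (250 ng/mL) and ATP (1.25 mM) stimulation; lower signal means less secretion.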
DT40 TDP1 CPT – growth inhibition of DT40 Tdp1-/-;hTDP1 cells with camptothecin (screen for TDP1 inhibitors); chicken DT40 Tdp1-/-;hTDP1 cells + 20 nM CPT, ATP luminescence, 48 h; Potency, µM (doses to about 46.2 µM), most hits filed as inhibitors; 420,000 tested, 12% active; AID 686979; further: nearly all actives have a fitted effect of over 55% in size
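Cell growth measured by CellTiter-Glo luminescence after a minimum 48 h, 37 C compound exposure with 20 nM CPT in Tdp1-knockout DT40 cells stably expressing hTDP1, seeded 400/well; qHTS titration format.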
HT1080-NT tox – kills 2HG-producing HT-1080-NT fibrosarcoma cells | AID 686970 | Potency, µM (highest dose often 46.1 µM), most hits filed as cytotoxic | HT-1080-NT fibrosarcoma viability, CellTiter-Glo ATP luminescence, 48 h | 360,000 tested, 1.6% active;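 further: NT is the 2HG producing partner of a matched IDH1 knockdown line; nearly all actives have a fitted effect of over 55% in size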
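Compounds were tested in concentration-response format on HT-1080-NT cells for 48 hours at 37 degrees C. Cell viability came from CellTiter-Glo luminescence; curves were classified by r2, response magnitude and activity.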
A number is an active result; n = inactive; u = inconclusive; x = no result shown; ! = not active in a repeat; [ ] = another dose, or the depositor's remark. Only some compounds are listed: those with a hit (about 19% of all), similar ones and a draw of the others. Unless noted, the call rests on the fitted dose curve; in most records, active means well fitted curve in the direction sought with a large enough effect; inconclusive means small, poorly fitted or top-dose-only effect, or another doubt; inactive means no such curve, though single readings can be large; an effect the other way counts as inactive or inconclusive.

SMILES	HT1080 IDH1KD tx	DT40 TDP1 no CPT	uPA generation	IL-1B inflam inh	DT40 TDP1 CPT	HT1080-NT tox
CC[C@]1(O)CC2CN(CCc3c([nH]c4ccccc34)[C@@](C(=O)OC)(c3cc4c(cc3OC)N(C)[C@H]3[C@@](O)(C(=O)OC)[C@H](OC(C)=O)[C@]5(CC)C=CCN6CC[C@]43[C@@H]65)C2)C1 (stereo not given in full)	x	0.141µM	x	x	0.0708µM	x
COc1ccc(CC(=O)Nc2cccc(SC)c2)cc1OC	n	9.2µM	n	n	11.6µM	n
FC(F)(F)c1ccc(C2[C@H]3CN(Cc4ccc(-c5ccccc5)cc4)[C@H](c4ccccc4)C34CC2(c2ccccc2)C4)cc1 (stereo not given in full)	n	u	n	n	u	n
CCCn1c(=N)c(C(=O)NCC2CCCO2)cc2c(=O)n3cccc(C)c3nc21 (stereo not given)	n	u	n	u	u	u
CCC(OC(=O)CCc1nc2ccccc2[nH]c1=O)C(=O)c1ccccc1 (stereo not given)	n	u	n	n	u	n
COC(=O)c1ccccc1NC(=O)Cn1ncc2c(C)n(Cc3ccc(F)cc3)c(C)c2c1=O	x	u	x	x	20.6µM	x
CCCCC[C@H](C)N1C[C@@H](COCc2ccccc2)Oc2cc(N3CC[C@@H](O)C3)ccc2S1(=O)=O	u	u	x	n	u	u
O=C(CC1Sc2ccccc2NC1=O)NCc1ccc(Cl)cc1 (stereo not given)	u	n	n	n	n	n
c1ccc2nc(-c3nc4ccccc4o3)ccc2c1	13µM	u	x	n	14µM	10µM
COc1ccc(S(=O)(=O)N2CCOC2CNC(=O)C(=O)NCCc2c[nH]c3ccccc23)cc1C (stereo not given)	n	23µM	n	n	23µM	n
CC(C)(C)c1ccccc1OCCCCCNCCO	u	u	x	-53	u	u
CN(C)c1ccc(-c2ccnc3c2CC(C)(C(=O)NCc2cccs2)O3)cc1 (stereo not given)	u	13µM	x	n	16.4µM	u
CCN(CC)CC(C)(C)C(=O)/C=C/c1ccc(/C=C/C(=O)C(C)(C)CN(CC)CC)cc1	1.6µM	0.41µM	n	n	0.52µM	5.8µM
C=C(C(=O)c1ccccc1)C(CC(=O)c1ccccc1)c1ccccc1 (stereo not given)	11.6µM	4.61µM	n	-95.0	4.61µM	u
COc1ccc(C(=O)NCC(c2ccc(N(C)C)cc2)N2CCc3ccccc32)cc1OC (stereo not given)	x	6.51µM	x	x	5.17µM	x
CCN(CC)c1ccc(NC(=O)CNCc2ccccc2Cl)c(C)c1	n	n	n	n	u	n
Fc1ccc(N=c2ssnc2Cl)c(F)c1	u	9.2µM	n	n	7.3µM	u
O=C(CSC1=NCCN1)Nc1cccc([N+](=O)[O-])c1	n	21µM	n	-67	15µM	n
CCc1nc2ccccc2n1CCc1ccccc1	n	u	n	n	n	n
S=c1nc(-c2ccccc2Br)[nH][nH]1	10µM	n	n	n	u	7.1µM
CCCCN(CCCC)S(=O)(=O)c1ccc(NC(=O)Cc2cccs2)cc1	u	21µM	x	n	u	u
CCc1nc2ccc(C(=O)N3CCN(S(=O)(=O)CC)CC3)cn2c1N(CC)C(=O)NCCc1ccccc1	n	n	x	n	n	n
COc1ccc(NC(=O)c2cc(-c3ccco3)nc3ccccc23)cn1	n	20.6µM	n	n	u	n
Cc1ccccc1CCNC(=O)c1ccc(Cl)c(S(=O)(=O)N2CC(C)OC(C)C2)c1 (stereo not given)	n	u	n	n	18µM	n
O=C(O)C1CCCN1c1nc(-c2ccc(Cl)c(Cl)c2)cc(C(F)(F)F)n1 (stereo not given)	n	20.6µM	n	n	14.6µM	n
SMILES	HT1080 IDH1KD tx	DT40 TDP1 no CPT	uPA generation	IL-1B inflam inh	DT40 TDP1 CPT	HT1080-NT tox
CCn1c(NCc2ccccc2NS(=O)(=O)c2ccc(C)cc2)nc2ccccc21	n	18µM	n	n	16µM	n
O=C(Nc1ccc(Cl)cc1F)c1cc(S(=O)(=O)N2CCCCC2)ccc1F	n	n	n	n	n	n
CN1OC[C@@H]2CN[C@H](c3cccc(Oc4ccccc4)c3)C[C@@H]21	n	n	x	n	n	n
Cc1ccc(Cl)c(OCCCCN(C)Cc2ccccc2)c1	u	u	x	-57	u	u
CCCC1(c2ccccc2)NC(=O)N(CC(=O)NCC2COc3ccccc3O2)C1=O (stereo not given)	n	u	n	n	u	n
CC1(C(=O)NCC2CCCCC2)CCN1CCc1ccccc1 (stereo not given)	n	u	x	n	u	n
COc1ccc(CCN(C)CC(O)COC(c2ccc(F)cc2)c2ccc(F)cc2)cc1OC (stereo not given)	u	u	n	-92	16µM	23µM
CC(C)[C@H]1COCCS(=O)(=O)N1Cc1cccc(Cl)c1	n	11µM	n	n	u	n
Fc1ccc2c(-c3cccc(C(F)(F)F)c3)c(-c3ccccc3)ncc2c1	n	15µM	n	n	u	n
CCCn1c(N)c(C(=O)CN(C)CC(=O)Nc2c(Cl)cccc2Cl)c(=O)[nH]c1=O	n	23µM	n	u	16µM	n
Cc1ccc(OCC(=O)NNC(=O)c2ccco2)c(C)c1	n	n	n	n	n	n
CN(C)c1nc(-c2ccccc2)nc(-c2ccc(Cl)cc2)c1C#N	n	n	n	n	n	n
COc1ccc(CNc2nc(-c3ccccc3OC)nc3ccccc23)c(OC)c1	x	9.2µM	x	x	23.1µM	x
CC1(C(=O)NS(=O)(=O)c2ccc3c(c2)CCO3)CCN1C(=O)CCC1CCCC1 (stereo not given)	u	n	x	n	n	n
CC(=O)Nc1nc(C)c(-c2csc(Nc3ccccn3)n2)s1	u	13µM	n	-79!	10µM	n
C[C@@H](c1ccccc1)N1C[C@@H](COCc2ccccc2)Oc2cc(N3CC[C@@H](N(C)C)C3)ccc2S1(=O)=O	23µM	15µM	x	n	u	18µM
O=C(NC1CCCc2ccccc21)c1ccc2c(c1)sc1nc(-c3ccccc3)cn12 (stereo not given)	x	18µM	x	x	8.2µM	x
Cc1ccc(-c2nc3ccc(C)cn3c2Cc2ccccn2)cc1	n	18µM	x	n	u	n
COc1cc(OC)cc(C(=O)N[C@H](C(=O)OCC(=O)N2CCc3ccccc32)C(C)C)c1	n	n	n	n	n	n
COCCN(C(=O)CC1C(=O)NCCN1Cc1ccc(-c2ccccc2)cc1)C(C)C (stereo not given)	n	n	n	n	n	n
CSC(=CC(=O)c1ccccc1)SC	n	n	n	n	n	n
Cn1nnnc1SCCNCc1ccccc1OCc1ccc(Cl)cc1Cl	x	9.2µM	x	x	18.4µM	x
Cc1cc(Nc2ccccc2)nc(N2CCN(C(=O)c3ccc4c(c3)OCO4)CC2)n1	n	u	n	n	u	n
COc1ccc(-c2noc(-c3cccnc3NCc3ccco3)n2)cc1	x	u	x	x	n	x
O=C1c2ccccc2-c2c1c1ccccc1c(=O)n2CCO	u	7.3µM	n	x	6.5µM	n
CC1(C)C(=O)C2C[C@]3(O)C4=CC(=O)OC(c5ccoc5)[C@]4(C)CCC3[C@](C)(C2=O)C1CC(=O)O (stereo not given in full)	x	n	x	x	n	x

High-throughput results (PubChem BioAssay)
